87 compounds from PubChem BioAssay AID1907 (The Scripps Research Institute Molecular Screening Center, 2009) can be followed below.

What is called inhibition is the drop in the measured response relative to a control, in per cent.

Screen size: about 1,900 compounds; about 1,200 (63%) were called active. The set was probably picked from earlier hits. Not all results are given here. A number with no mark means an inactive call. Cut-off read from the data, not from the text of the source: active = inhibition above about 22%; inactive = the rest.

The assay in a line: rat intestinal IEC-6 viability loss – cell-based, luminescence, cytotoxicity control, confirmation (AID 1907).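 Note: 0% = vehicle and 100% = reference cytotoxic drug.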 As to conditions: IEC-6 rat intestinal epithelial viability, at 5 µM, active compounds read high.
Take `Cc1cccc(NS(=O)(=O)c2ccc(-c3cnc(C4CC4)o3)cc2)c1`: the inhibition is 53% (active).

Consider `COc1ccccc1C1C2=C(COC2=O)Nc2cc3c(cc21)OCO3` (configuration not stated), for which the inhibition is 62.6% (active).

For `O=C(CN1C(=O)C2C3C=CC(C3)C2C1=O)Nc1nc(-c2ccccn2)cs1` (configuration not stated), the inhibition was 19.4%.

Take `Oc1cccc(/C=N/Nc2ccc(Cl)nn2)c1O`: the inhibition is 2.22%.

Take `Cc1cccc(NC(=O)c2nc(S(=O)(=O)Cc3ccccc3)ncc2Cl)c1`: the inhibition is 12.9%.

With `O=C1C(=O)N(CC2COc3ccccc3O2)c2ccccc21` (configuration not stated), the inhibition was -2.39%.

Regarding `COc1ccccc1N1CCN(C(=O)c2cc(=O)c3cc(C)cc(C)c3o2)CC1`, the inhibition is 60% (active).

As for `COc1ccc(CNS(=O)(=O)c2cc(-c3cc(C)no3)ccc2C(C)C)cc1`, the inhibition is 51.7% (active).

Turning to `Cc1ccc(-c2csc(NC3OC(=O)c4ccccc43)n2)cc1` (configuration not stated), the inhibition was 28.3% (active).

In the case of `Cc1cccc(/C=N/NC(=O)CNc2cccc3ccccc23)n1`, the inhibition was 26.7% (active).

In the case of `COc1ccc(Nc2cc(C)nc(-n3nc(C)cc3C)n2)cc1`, the inhibition is 54.9% (active).

As to `CCCCNc1nc2c(c(=O)n(C)c(=O)n2C)n1Cc1cccc(OC)c1`, the inhibition was 19.3%.

As for `C/C(=N\NC(=O)c1ccoc1C)c1ccccc1O`, the inhibition was 31.9% (active).

As for `CC(C)OCCCNc1ncnc2c1[nH]c1ccc(F)cc12`, the inhibition is 34.4% (active).

With `Cc1nc(Nc2ccc3c(c2)OCCO3)c2nnn(Cc3ccccc3Cl)c2n1`, the inhibition is 11.1%.

As to `CC(=O)NC1=NN(C(C)=O)C(C)(c2ccc(Cl)s2)S1` (configuration not stated), the inhibition is 41.6% (active).

In the case of `COc1cccc2sc(N(CCCN(C)C)C(=O)CCS(=O)(=O)c3ccccc3)nc12`, the inhibition was 7.79%.

`CCOC(=O)CSC1=C(C#N)C(c2sccc2C)CC(=O)N1` (configuration not stated): the inhibition was 51.2% (active).

Turning to `Cn1nccc1C(=O)NC1CCCc2c1cnn2-c1ccc(F)cc1F` (configuration not stated), the inhibition is 23.2% (active).

With `COc1ccc(C2=NOC(C(=O)NCc3ccco3)C2)cc1OC` (configuration not stated), the inhibition is 39.3% (active).

Turning to `CCCOn1c(-n2nc(C)cc2C)nc2ccccc2c1=O`, the inhibition was -7.58%.

`CCOC(=O)/C=C/C(=O)OCC(=O)NC(c1ccccc1)c1ccccc1`: the inhibition was 43.9% (active).

For the compound `CC(C)OC(=O)CN1C(=O)C(=O)c2ccccc21`, the inhibition is 9.06%.

With `CC1CCCCN1S(=O)(=O)c1ccc(C(=O)Nc2nnc(-c3cccs3)o2)cc1` (configuration not stated), the inhibition is 18.5%.

As to `Cn1nccc1C(=O)NC1CCCc2c1cnn2-c1ccccc1F` (configuration not stated), the inhibition was 7.23%.

Take `CCCCCCCCn1c2c(c(=N)c3c1CCC3)CCCC2`: the inhibition is 49.4% (active).

For the compound `COc1ccccc1N(CC(=O)N/N=C(\C)c1ccccc1O)S(=O)(=O)c1ccc(C)cc1`, the inhibition is 10.4%.

Turning to `CCOc1ccccc1NC(=O)Cn1nnc(C(=O)NCc2cccs2)c1N`, the inhibition was 56.9% (active).

Turning to `CCN(CC)c1ccc(NC(=O)c2ccc(Cl)nc2)cc1`, the inhibition is 38% (active).

In the case of `CCN1/C(=C\c2ccc3ccccc3[n+]2CC)Sc2cc(C)ccc21`, the inhibition is 39.4% (active).

Take `CSc1nnc2ccc(-c3ccc(C)cc3)nn12`: the inhibition is 25% (active).

For `CCOc1cc(/C=C/c2nc3ccccc3c(=O)[nH]2)cc(Br)c1OC`, the inhibition is 50.8% (active).

In the case of `COc1ccc(CS(=O)/C(Cl)=C(/Cl)C(=O)Nc2ccc(OC)nc2)cc1` (configuration not stated), the inhibition was 73.2% (active).

As to `C/C(=N\NC(=O)c1ccccc1F)c1ccccn1`, the inhibition is 67.3% (active).

In the case of `O=[N+]([O-])c1ccccc1S(=O)(=O)Nc1cccc2cccnc12`, the inhibition was 48.3% (active).

Regarding `COc1ccccc1NC(=O)c1ccc(C)s1`, the inhibition was 5.92%.

With `CCN1/C(=C/c2ccc3ccc(C)cc3[n+]2CC)Sc2ccccc21`, the inhibition is 39.8% (active).

As for `CSc1nc(N(C)NC(=O)c2cccc(C)c2)c2ccccc2n1`, the inhibition was 76.1% (active).

With `C[C@@H]1C[C@@H]2O[C@H]2/C=C\C=C\C(=O)Cc2c(Cl)c(O)cc(O)c2C(=O)O1`, the inhibition was 38.8% (active).

Turning to `COc1cc(NS(=O)(=O)c2ccc3ccccc3c2)c2ncccc2c1`, the inhibition was 63.1% (active).

Turning to `COc1ccc(Nc2oc(-c3ccccc3Cl)nc2C#N)cc1`, the inhibition was 58.2% (active).

Regarding `CCOc1cccc(-n2nnnc2-c2ccc(OC)cc2)c1`, the inhibition was 39.2% (active).

In the case of `Cc1ccc(CS(=O)(=O)c2ncc(Cl)c(C(=O)Nc3nnc(C)s3)n2)cc1`, the inhibition was 23.3% (active).

For `Cc1ccc(S(=O)(=O)C2(S(=O)(=O)c3ccc(C)cc3)CCCC2)cc1`, the inhibition was 23.1% (active).

For the compound `O=c1cc(-c2ccccc2)[nH]c2cc(F)ccc12`, the inhibition was 53.6% (active).

In the case of `Cc1ccc(/C=N/NC(=O)COc2ccccc2-c2ccccc2)cc1`, the inhibition was 72.2% (active).

`Cc1ccc(-n2c(SCC(=O)Nc3ncc(Cl)cc3Cl)nc3ccccc32)cc1`: the inhibition was 44.1% (active).

`CCOC(=O)C1=C(N)N2C(=O)C(C)SC2=C(C(=O)OCC)C1c1cc(OC)c(OC)c(OC)c1` (configuration not stated): the inhibition is -3.21%.

`Cn1cccc1/C=N/NC(=O)CNc1cccc2ccccc12`: the inhibition was 36.1% (active).

`CC[n+]1cc(C)ccc1/C=C/c1ccc(N(C)C)cc1`: the inhibition is 19.6%.

Turning to `CCn1c(C)nc2c1C(=O)c1ccccc1C2=O`, the inhibition was 10.1%.

On to `CCOc1ncccc1C(=O)NCCc1ccc(OC)cc1`, for which the inhibition is 12.2%.

Consider `Nc1c(C(=O)NCc2ccccc2)nnn1Cc1cccc(Cl)c1`, for which the inhibition is 22.8% (active).

As for `CCOC(=O)c1c(C)[nH]c2c1-c1ccccc1C(=O)C2=O`, the inhibition is 100% (active).

As to `CCOc1c(Nc2cccc(Cl)c2)c(=O)c1=O`, the inhibition was -1.97%.

Regarding `CCCOC(=O)c1[nH]c2c(c1C)C(=O)CC(c1cccs1)C2` (configuration not stated), the inhibition was 57.1% (active).

Turning to `Cc1cc(C)n2nc(CNS(=O)(=O)c3c(F)c(F)c(F)c(F)c3F)nc2n1`, the inhibition is 13%.

As to `COc1ccc(NC(=O)/C(Cl)=C(/Cl)S(=O)Cc2ccc(C)cc2)cn1` (configuration not stated), the inhibition is 89% (active).

As to `COC(=O)Nc1nc2ccc(Sc3ccccc3)cc2[nH]1`, the inhibition is 53.4% (active).

As for `O=C(NC(Nc1nc2ccc([N+](=O)[O-])cc2s1)(C(F)(F)F)C(F)(F)F)c1ccccc1`, the inhibition is 97.9% (active).

Turning to `Cc1cccc(CS(=O)(=O)c2ncc(Cl)c(C(=O)Nc3ccc(F)cc3)n2)c1`, the inhibition was 22.5% (active).

Take `CCOc1cc(C(=O)N2CCc3cc(OC)c(OC)cc3C2)ccc1OC(F)F`: the inhibition was 60.2% (active).

On to `CC(=O)c1ccc(Oc2cc(C)nc(-n3nc(C)cc3C)n2)cc1`, for which the inhibition was 49.9% (active).

Consider `COc1ccc(Nc2cc(=O)oc3ccccc23)cc1`, for which the inhibition is 49.1% (active).

Take `CNC[C@H](CC1CCCCC1)NC[C@H](NCCC1CCCC1)[C@H](C)O`: the inhibition is 56.1% (active).

Take `CCOc1ccccc1N1CCN(C(=O)c2ccc3[nH]c(C)c(C)c3c2)CC1`: the inhibition was 29% (active).

Consider `Cc1cc(C(=O)OCC(=O)NCc2ccco2)c(C)n1-c1ccccc1`, for which the inhibition is 55.2% (active).

As to `Cc1cccc(NC(=O)c2ccc([N+](=O)[O-])o2)c1`, the inhibition was 20%.

As to `Cc1nn2c(NCCN(C)C)c3c(nc2c1-c1ccccc1)CCC3`, the inhibition is -0.91%.

On to `Cc1ccc(Nc2nc(N3CCOCC3)nc(N3CCOCC3)n2)cc1Cl`, for which the inhibition is 63.1% (active).

As for `Cc1cccc(-n2ncc(Cl)c(Cl)c2=O)c1`, the inhibition is 27.2% (active).

As to `Cc1onc(NC(=O)c2ccc([N+](=O)[O-])o2)c1Br`, the inhibition is -1.42%.

Turning to `O=C(NCCOc1cccnc1)c1ccc(OC2CCN(Cc3ccccn3)CC2)cc1`, the inhibition is 99.6% (active).

As for `CC(C)(C)Nc1nc(-c2ccccn2)nc2ccccc12`, the inhibition was -6.6%.

Consider `CCCC1=Nc2cc(C(=O)NCc3ccco3)ccc2Sc2ccccc21`, for which the inhibition is 58.2% (active).

With `CC(C)c1cc(C(=O)N/N=C/C(Br)=C/c2ccccc2)n[nH]1`, the inhibition was 42.1% (active).

`C=CCC1(CC=C)CCCN1C(=O)c1cc(COc2ccc(-n3cncn3)cc2)on1`: the inhibition is 8.6%.

Take `CSc1nnc(NC(=O)c2nc(S(=O)(=O)Cc3ccc(C)cc3)ncc2Cl)s1`: the inhibition is 14.9%.

Regarding `O=C(Nn1cc(C(=O)N2CCN(c3ccccc3F)CC2)c2ccccc2c1=O)c1cnccn1`, the inhibition was -3.18%.

With `COc1ccc(C)cc1Nc1nc(C)nc2c1oc1ccccc12`, the inhibition was 22.4% (active).

Take `CC[C@H]1CN2CCc3cc(OC)c(OC)cc3[C@@H]2C[C@@H]1C[C@H]1NCCc2cc(OC)c(OC)cc21`: the inhibition was 97.2% (active).

Consider `COc1ccc2c(c1OC)C(=O)OC2Nc1nc(-c2ccccc2)cs1` (configuration not stated), for which the inhibition is 25% (active).

Consider `O=C(Nc1ccccc1Cl)/C(Cl)=C(\Cl)S(=O)c1ccccc1` (configuration not stated), for which the inhibition is 78.4% (active).

On to `COc1cccc(C(=O)Nc2ccc(N3CCN(C(=O)c4ccco4)CC3)cc2)c1`, for which the inhibition is 23.9% (active).

On to `O=S(=O)(c1ccc(Br)cc1)N1CCC(c2nc3ccccc3[nH]2)CC1`, for which the inhibition was 27.5% (active).

Consider `COc1cccc(C(=O)Nc2ccc(N3CCCC3)cc2)c1`, for which the inhibition is 43.2% (active).

As to `CCCOc1ccccc1C1CC(=O)Nc2cc3c(cc21)OCO3` (configuration not stated), the inhibition was 56.8% (active).
